# RAD52 anneal inh – RAD52 DNA annealing inhibitors, primary screen, biochemical, FRET, single point, set 2. DNA repair protein RAD52 homolog (Homo sapiens), P43351. recombinant RAD52 DNA annealing, FRET fluorescence. inhibition, % at 18.7 µM. 360,000 tested, 0.46% active. AID 651710, 2012;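 active = every replicate showing at least 50% inhibition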
# Target sequence (P43351 whole entry, looked up): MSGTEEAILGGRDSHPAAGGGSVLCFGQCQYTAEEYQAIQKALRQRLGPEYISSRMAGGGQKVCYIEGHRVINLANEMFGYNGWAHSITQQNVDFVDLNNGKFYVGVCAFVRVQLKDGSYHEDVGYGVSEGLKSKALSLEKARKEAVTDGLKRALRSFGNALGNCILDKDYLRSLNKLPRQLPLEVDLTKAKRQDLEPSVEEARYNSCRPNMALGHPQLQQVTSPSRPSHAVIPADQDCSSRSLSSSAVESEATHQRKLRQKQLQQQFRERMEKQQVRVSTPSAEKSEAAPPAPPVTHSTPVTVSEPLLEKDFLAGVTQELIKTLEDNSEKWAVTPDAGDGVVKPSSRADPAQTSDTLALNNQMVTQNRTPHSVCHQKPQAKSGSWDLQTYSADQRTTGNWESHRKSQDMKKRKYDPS
# MLL AF4-AF9 inh – inhibitors of AF4 peptide binding to AF9, primary screen, biochemical, AlphaScreen, biotin-AF4 peptide, FLAG-AF9, single point; AID 651704, 2012; Protein AF-9 (Homo sapiens), P42568; 350,000 tested, 0.47% active; inhibition, % at 10 µM;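 active = every replicate reaching a set inhibition limit, whatever the replicate mean, cut at about 25% in these data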;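 also: 0% = plate neutral control median and 100% = total signal loss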
# rRNA inh HTS – reduced GFP signal of wild-type E. coli, primary screen, bacterial rRNA inhibitor project, GFP/RFP fluorescence, OD600, single point; E. coli WT GFP vs humanized-ribosome RFP mutants, 24 h; active compounds read low; DMSO median 0, no signal -100; GFP signal change (wild-type ribosome), % (concentration not given with the values); 350,000 tested, 1.6% active; AID 720706, 2013;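 active = significant combined selectivity score with lowered wild-type GFP, culture density cut under 30%, mutant RFP and density less affected; inactive = any of these conditions unmet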
# CASP6 VEID inh – human caspase-6 inhibitors, primary screen, biochemical, VEID-R110 fluorescence, single point, set 2. inhibition, % at 12.5 µM. purified caspase-6, Z-VEID-R110 cleavage fluorescence. P55212. 350,000 tested, 0.53% active;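 active = mean inhibition across replicates at least about 35%, with every replicate also reaching that limit, limit read from the data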;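 also: 0% = median of neutral control wells and 100% = no fluorescence left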
# NSD2 HMT inh – NSD2 histone methyltransferase inhibitors, primary screen, biochemical, AlphaScreen, single concentration, set 2; inhibition, % at 12.5 µM; AID 743445, 2014; NSD2 peptide methylation, 120 min; 310,000 tested, 0.54% active; in the data active = inhibition above about 50%
# * = called active by the depositor; i = inactive; . = no result given. An excerpt weighted towards active compounds, which were near 2.5% of everything screened.
SMILES,RAD52 anneal inh,MLL AF4-AF9 inh,rRNA inh HTS,CASP6 VEID inh,NSD2 HMT inh
COc1cccc(NC(=S)NC(=O)c2cncc(Br)c2)c1,-30.9,-1.5,-24.3*,2.2,0.3
CCOC(=O)C1=C(COC(=O)c2ccco2)NC(=O)NC1CC (centres undefined),-16.0,29.3*,6.2,1.7,-1.4
CO[C@@H]1CN(C)C(=O)c2cc(NC(=O)NC(C)C)ccc2OC[C@@H](C)N(Cc2ccccc2)C[C@H]1C,13.2,2.8,-5.2,0.9,.
O=C(Cc1ccccc1)Nc1ccccc1N1CCN(c2ccccc2)CC1,-21.6,-5.1,-22.7*,5.0,-4.6
COCC(=O)Nc1ccc2c(c1)C(=O)N(C)[C@H]1CC[C@H](CC(=O)NCc3ccccc3F)O[C@@H]1CO2,4.7,-3.1,2.8,-0.9,.
O=C(CNC(=S)N(Cc1ccccc1F)C1CCCCC1)NCC1CCCO1 (centres undefined),-14.2,-3.6,-31.7*,-1.0,-2.0
CC(C)(C)C(=O)[C@@H]1[C@@H]2C(=O)N(C3CCCCC3)C(=O)[C@@H]2[C@H]2c3ccccc3C=CN12,.,.,.,.,124.8*
CSCCC(NS(=O)(=O)c1ccccc1)C(=O)OCc1cc(=O)oc2cc(O)ccc12 (centres undefined),-18.5,0.8,-22.5*,-1.5,-7.2
O=C(NNC(=O)c1ccc(Cl)cc1Cl)c1csc(-c2cccnc2)n1,-4.6,8.4,0.6,6.8,-3.4
COc1cccc(C(=O)Oc2cc3c4c(c2)C(C)=CC(C)(C)N4C(=O)C3=O)c1,3.9,26.2*,-20.3*,1.9,3.5
CCn1cc(C(=O)NCc2cccc(C(F)(F)F)c2)c(=O)c2ccc(C)nc21,-9.7,0.0,-22.9*,0.1,-3.1
COc1ccc(CNc2ccc(C)c(C)c2)c(OC)c1OC,-2.1,11.7,-20.2*,-3.9,3.0
COc1ccc(N2CCCC2)c(NC(=O)c2ccc([N+](=O)[O-])o2)c1,-19.9,32.2*,3.7,4.3,3.0
COc1ccc(C(C)=NNc2ccc([N+](=O)[O-])cc2S(=O)(=O)Nc2ccccc2C(=O)O)c(OC)c1,-22.3,6.9,-20.1*,28.0,21.3
COc1ccc(NC(=O)Nc2ccc3c(c2)C(=O)N([C@H](C)CO)C[C@H](C)[C@@H](CN(C)S(=O)(=O)c2cccs2)OCCCC[C@@H](C)O3)cc1,18.7,0.2,1.2,-0.8,.
COc1ccc(C(=O)Cn2nnc(-c3ccccc3F)n2)cc1,-17.1,-1.7,-30.6*,0.0,0.3
S=c1[nH]c2cc(Cl)ccc2s1,-15.8,2.4,-25.5*,1.5,3.8
CCN(C(=O)COC(=O)c1cccc2ccccc12)c1c(N)n(Cc2ccccc2)c(=O)[nH]c1=O,-8.3,-0.7,2.8,7.3,0.2
CCC1CCCCN1Cc1c(O)ccc2c(=O)c(-c3ccccc3OC)coc12 (centres undefined),-5.2,29.1*,1.6,-0.9,-0.2
C[C@@H]1CCCCO[C@H](CN(C)Cc2ccccc2)[C@H](C)CN([C@@H](C)CO)C(=O)c2cc(NS(=O)(=O)c3ccc(Cl)cc3)ccc2O1,54.4*,9.6,-29.4,0.1,.
C[C@@H]1CCCCO[C@H](CN(C)C(=O)CCCN(C)C)[C@@H](C)CN([C@@H](C)CO)C(=O)c2cc(NC(=O)Nc3ccccc3)ccc2O1,29.4,7.6,1.6,-0.7,.
COc1ccc(S(=O)(=O)Nc2cccc3c2O[C@H](CN(C)S(=O)(=O)c2ccc(Cl)cc2)[C@@H](C)CN([C@@H](C)CO)C3=O)cc1,-0.4,-0.6,1.9,-2.8,.
COc1ccc(NC(=O)N2[C@@H]3CNC[C@H]2C3c2ccc(-c3ccc(F)cc3)cc2)cc1 (some centres undefined),56.7*,4.2,-48.5,2.3,.
Oc1ccc(COCc2ccccc2)c2cccnc12,.,65.9*,.,.,-1.6
CO[C@H]1CN(C)C(=O)c2cc(NC(=O)Nc3ccccc3F)ccc2OC[C@H](C)N(Cc2ccccc2C(=O)O)C[C@@H]1C,-14.1,-0.4,3.3,-2.3,.
SMILES,RAD52 anneal inh,MLL AF4-AF9 inh,rRNA inh HTS,CASP6 VEID inh,NSD2 HMT inh
CC(C)C#Cc1ccc2c(c1)O[C@@H](CN(C)C(=O)c1cnccn1)[C@@H](C)CN([C@H](C)CO)S2(=O)=O,-1.8,0.4,-9.3,-0.4,.
Nc1[nH]n(-c2ccccc2)c(=O)c1N=Nc1ccc2c(c1)OCO2,-3.3,-35.3,4.3,.,10.6
CC1CN(c2ccc([N+](=O)[O-])c(NCCOc3ccc(Cl)cc3)c2)CC(C)N1 (centres undefined),31.4,21.2,-54.0,1.4,16.9
COc1ccc(C(=O)C2CCCN(C/C=C/c3ccccc3OC)C2)c(OC)c1 (centres undefined),-17.7,6.8,-10.7,2.7,1.3
CC(C)N1CC2(CC(c3ccccc3C(F)(F)F)=NO2)CN1C(=O)c1ccc(C(C)(C)C)cc1 (centres undefined),-14.0,-2.4,6.7,1.6,.
CN1C(=O)c2cc(NC(=O)c3cscn3)ccc2OC[C@H]2O[C@H](CC(=O)N3CCCCC3)CC[C@@H]21,-11.8,-1.8,-0.7,-2.9,.
COc1ccccc1CNC(=O)C[C@H]1C[C@@H]2c3cc(NC(=O)C4CCOCC4)ccc3O[C@@H]2[C@@H](CO)O1,-3.6,-0.2,-0.2,2.0,.
O=C(O)c1sccc1Oc1ccc(NS(=O)(=O)c2ccc(Cl)cc2)cc1,-8.1,-2.3,-20.6,3.7,-6.6
CCN(CC)c1ccc(CNc2ccc(Br)cn2)cc1,.,.,.,.,0.0
COc1ccc(OC)c(NC(=O)Cn2cc(C(=O)c3ccco3)c3ccccc32)c1,.,.,.,.,3.0
COc1cccc2c1C(=O)c1c(O)c3c(c(O)c1C2=O)C[C@@](O)(C(C)=O)C[C@@H]3O[C@H]1C[C@H](N)[C@H](O)[C@H](C)O1,i,30.7*,25.1,-81.9,.
O=C(NC(=S)Nc1nc(-c2cccc([N+](=O)[O-])c2)cs1)c1ccccc1Cl,-20.4,1.1,-19.0*,0.1,-5.3
CC(C)CNC(=O)c1cccc(NC(=O)CSc2ccccc2)c1,.,.,.,.,-0.2
O=C(Nc1c(-c2ccccc2)[nH][nH]c1=O)c1ccc(-c2ccccc2)cc1,-13.2,-2.0,-14.2*,2.3,.
Cc1ccc(S(=O)(=O)Nc2ccc3c(c2)C(=O)N([C@@H](C)CO)C[C@H](C)[C@@H](CN(C)CC2CCCCC2)OCCCC[C@H](C)O3)cc1,54.8*,16.6,-24.0,1.3,.
CCOc1ccc2nc(NC(=O)C34CC5CC(CC(NC(C)=O)(C5)C3)C4)sc2c1,-12.6,3.0,-33.3*,2.6,-1.6
CCOC(=O)Nc1ccc2c(c1)N(C(=O)CCN(C)C)c1ccccc1CC2,19.7,6.3,3.1,4.6,-2.0
COc1ccc2cc(CCNC(=O)C(C)C)c(=O)[nH]c2c1,4.5,31.1*,9.9,-0.9,.
Cc1ccc(OCCCSc2ncccn2)cc1C,.,.,.,.,0.6
COCC#Cc1ccc2c(c1)O[C@H](CN(C)C(=O)CN(C)C)[C@H](C)CN([C@@H](C)CO)S2(=O)=O,-22.3,-1.8,3.3,0.7,.
O=C(CNc1cccc(Cl)c1)NNC(=S)NCc1ccccc1,-18.4,1.6,-24.1*,2.0,2.4
COc1ccc2c3c(n(C)c2c1)[C@H](CO)N(Cc1ccncc1)CC31CCN(C(=O)C2CCC2)CC1,-171.1,-3.9,1.6,-0.5,.
